Compound activity as filed in PubChem BioAssay.
Rows were chosen to be rich in hits. Some 8.8% of all compounds tested hit in one or more screens of this group.
HT1080 IDH1KD tx: HT-1080 IDH1 knockdown cell toxicity (counter line) | HT-1080 IDH1 knockdown viability, ATP luminescence, 48 h | 360,000 compounds, 2% hits | Potency, µM (doses to about 46.1 µM), hits mostly cytotoxic | AID 686971
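CellTiter-Glo luminescence after 48 h compound exposure at 37 degrees C of IDH1-knockdown HT-1080 cells in 5% FBS RPMI. %Activity scaled between DMSO wells and cell-free media wells, with curves fitted and assigned curve classes.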
KB-V1 cytotox: kills drug-selected multidrug resistant KB-V1 cells | KB-V1 MDR cells viability, CellTiter-Glo, 72 h | Potency, µM (titrated, usually from 46.1 µM), most hits filed as cytotoxic | 400,000 compounds, 3.4% hits | AID 1347076; also: nearly all actives have a fitted effect of over 60% in size
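Potencies derive from concentration-effect curves fitted to normalized luminescence (CellTiter-Glo) of KB-V1 cells treated for 72 h at 37 degrees C in phenol-red-free DMEM containing 10% FBS.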
HT1080-NT tox: kills 2HG-producing HT-1080-NT fibrosarcoma cells | 360,000 compounds, 1.6% hits | HT-1080-NT fibrosarcoma viability, CellTiter-Glo ATP luminescence, 48 h | Potency, µM (titrated, usually from 46.1 µM), hits mostly cytotoxic;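 also: NT is the 2HG producing partner of a matched IDH1 knockdown line; nearly all actives have a fitted effect of over 55% in size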
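Viability by CellTiter-Glo luminescence after 48 h compound exposure at 37C of HT-1080-NT cells (750/well, RPMI, 5% FBS). % activity scaled between DMSO wells and medium-only wells, then curve-fitted and categorized by curve class.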
IL-1B inflam inh: inflammasome signaling inhibition, IL-1 beta readout | THP-1 LPS/ATP IL-1B secretion, AlphaLISA, 16 h; active compounds read low | activity change, % at 57.5 µM | 360,000 compounds, 4.7% hits | AID 743279; in the data active = activity change below about -50%; inconclusive = mostly about -30% to -49%
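THP-1 cells pretreated 1 hr with compounds (up to 57.5 uM final), then stimulated with LPS (250 ng/mL final) plus ATP (1.25 mM final); secreted IL-1B measured by AlphaLISA after 16 hr, decreased signal indicating inhibition.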
KB-3-1 tox: kills parental KB-3-1 adenocarcinoma cells. KB-3-1 viability, CellTiter-Glo ATP luminescence, 72 h. Potency, µM (series often up to 46.1 µM), usual class: cytotoxic. 400,000 compounds, 1.4% hits. AID 1347075; also: nearly all actives have a fitted effect of over 60% in size
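Cytotoxicity in the drug-sensitive parental line KB-3-1 was scored as loss of CellTiter-Glo luminescence following 72 h incubation with compound. Values come from curve fitting of normalized concentration-response data.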
Of the large screens only hits and unclear results are named; the others gave an inactive call. Unless noted, calls follow the shape of the dose curve; as a rule, active = well fitted curve in the direction sought with a large enough effect; inconclusive = small, poorly fitted or top-dose-only effect, or another doubt; inactive = no such curve, though single readings can be large; an effect the other way counts as inactive or inconclusive.

COc1ccc2oc(C(=O)N3CCN(C/C=C/c4ccccc4)CC3)c(C)c2c1	none
CC(C)CN(C(=O)COC(=O)Cc1ccc(Cl)cc1)c1c(N)n(Cc2ccccc2)c(=O)[nH]c1=O	HT1080 IDH1KD tx 23µM, HT1080-NT tox 26µM
Cc1cc(NC(=NC2CC2)c2ccccc2F)n(-c2ccccc2)n1	none
Cc1cc(=O)n(C)c(=O)n1CCCCCCOc1cccc([N+](=O)[O-])c1	KB-V1 cytotox 7.3µM, KB-3-1 tox inconclusive
COC(=O)[C@]1(Cc2ccccc2)N[C@H](CN(C)C(=O)Nc2ccc(Cl)cc2)[C@@H]2C(=O)N(Cc3ccccc3)C(=O)[C@@H]21	IL-1B inflam inh -64
CCCCn1c(N)c(N(CC(C)C)C(=O)C2CC(=O)N(Cc3ccccc3)C2)c(=O)[nH]c1=O (stereo not given)	KB-V1 cytotox inconclusive
CCCCCc1c(-c2ccc(F)cc2F)ncn1CCc1ccccc1OC	HT1080 IDH1KD tx inconclusive, KB-V1 cytotox 13µM, HT1080-NT tox inconclusive, IL-1B inflam inh -99.9, KB-3-1 tox inconclusive
CCOC(=O)N1CCN(Cc2nc(N)nc(Nc3ccc(Oc4ccccc4)cc3)n2)CC1	HT1080 IDH1KD tx inconclusive, KB-V1 cytotox 13µM, HT1080-NT tox 16µM
O=C(CN(C(=O)c1csnn1)c1ccc(Cl)cc1)NCc1ccc2c(c1)OCO2	KB-V1 cytotox inconclusive
Clc1ccc2nc(COc3ccccc3)[nH]c2c1	HT1080 IDH1KD tx 8.2µM, HT1080-NT tox 13µM, KB-3-1 tox inconclusive
CCOc1cc(Br)c(CC(=O)NC2CCCCCC2)cc1OCC	KB-V1 cytotox 10µM
O=C(Nc1nc2c(F)cc(F)cc2s1)c1ccccn1	HT1080 IDH1KD tx 6.51µM, KB-V1 cytotox inconclusive, HT1080-NT tox inconclusive, KB-3-1 tox inconclusive
CCOc1ccccc1C1NC(=O)CCC1[N+](=O)[O-] (stereo not given)	KB-V1 cytotox inconclusive
COc1ccc2[nH]c(=O)c(CNc3cccc(C)c3)cc2c1	KB-V1 cytotox 5.8µM, KB-3-1 tox inconclusive
O=C(NCC1CCCO1)c1cnn2c(C(F)F)cc(C3CC3)nc12 (stereo not given)	KB-V1 cytotox 6.5µM
O=C(/C=C/c1ccccc1[N+](=O)[O-])N1CCCCC1	none
Cc1ccccc1NC1=C/C(=N\S(=O)(=O)c2ccc(C(=O)O)cc2)c2ccccc2C1=O	HT1080 IDH1KD tx 23µM, KB-V1 cytotox inconclusive, HT1080-NT tox 23µM, IL-1B inflam inh -90, KB-3-1 tox inconclusive
CC(C)N(C)c1ncnc2c1ncn2[C@H]1CN(Cc2ccc3c(c2)OCO3)C[C@@H](CO)O1	none
COc1cccc(C(=O)NCCS(=O)(=O)N2CCCCC2)c1	none
CC(=O)c1cccc(NS(=O)(=O)c2c(C)noc2C)c1	none
C[N+]1(CC(=O)c2ccc(F)cc2)CCc2ccccc2C1 (stereo not given)	none (no result: HT1080 IDH1KD tx, HT1080-NT tox, IL-1B inflam inh)
CCCN(CC(=O)Nc1ccccc1C)C(=O)C1CC(=O)N(c2ccccc2C(C)CC)C1 (stereo not given)	none
CNC(=O)C1CCC(Cn2c(=O)c3sccc3n(Cc3ccc(F)cc3)c2=O)CC1 (stereo not given)	none (no result: HT1080 IDH1KD tx, HT1080-NT tox, IL-1B inflam inh)
Cc1nn(C(C)C(=O)NC2CCCCCC2)c(=O)c2nn(-c3ccccc3)c(C)c12 (stereo not given)	none
COc1cc(C=Cc2nnc3c4ccccc4cnn23)cc(OC)c1OC	none
COc1ccc(CC(=O)Nc2nc3ccc(F)cc3s2)cc1S(=O)(=O)N1CCOCC1	HT1080 IDH1KD tx inconclusive, IL-1B inflam inh -59.1
Cc1c(O)ccc(C(=O)CN2CCN(Cc3ccc4c(c3)OCO4)CC2)c1O	KB-V1 cytotox 23µM
Cc1cc(C)cc(NC(=O)Nc2ccccc2N2CCCCC2)c1	IL-1B inflam inh -74
COc1ccccc1C=CC(=O)C=Cc1ccccc1OC	HT1080 IDH1KD tx 13µM, KB-V1 cytotox inconclusive, HT1080-NT tox inconclusive, IL-1B inflam inh -104.3, KB-3-1 tox inconclusive
COc1cc(CN2CCNC(=O)C2CC(=O)N2CCCN(C(C)=O)CC2)cc(OC)c1 (stereo not given)	none
COc1cc(CNC2CCCCC2OC)cc(OC)c1OC (stereo not given)	none
CN(C)S(=O)(=O)c1cccc(C(=O)Nc2ccc(Cl)cn2)c1	KB-V1 cytotox 23.1µM
